# ST2 IL33 inh = inhibitors of human ST2 (IL1RL1) binding to IL-33, primary screen, biochemical, AlphaLISA; Interleukin-1 receptor-like 1 (Homo sapiens), Q01638; AlphaLISA ST2-Fc/biotin-IL-33 interaction, 1 h; inhibition, % for hits at 17 µM; 78,000 tested, 2.3% active; AID 1259354, 2018; in the data active = inhibition above about 30%
# Target sequence (Q01638 whole entry, looked up): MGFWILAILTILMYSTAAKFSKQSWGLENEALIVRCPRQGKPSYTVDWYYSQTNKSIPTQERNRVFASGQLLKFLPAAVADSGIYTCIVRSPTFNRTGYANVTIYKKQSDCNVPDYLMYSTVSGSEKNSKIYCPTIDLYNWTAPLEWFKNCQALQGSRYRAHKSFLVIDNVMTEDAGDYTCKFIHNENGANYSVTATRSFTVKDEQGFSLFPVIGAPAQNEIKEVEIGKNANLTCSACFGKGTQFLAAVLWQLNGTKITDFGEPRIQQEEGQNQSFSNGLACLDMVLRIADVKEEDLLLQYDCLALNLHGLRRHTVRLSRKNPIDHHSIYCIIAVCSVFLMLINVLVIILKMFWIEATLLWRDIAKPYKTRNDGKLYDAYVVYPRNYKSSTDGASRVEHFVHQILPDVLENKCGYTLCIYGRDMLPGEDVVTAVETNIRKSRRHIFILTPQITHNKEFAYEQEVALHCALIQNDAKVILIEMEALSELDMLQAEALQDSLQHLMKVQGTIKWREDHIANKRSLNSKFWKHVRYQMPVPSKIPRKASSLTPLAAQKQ
# Starred values were filed as active, the others as inactive; i = inactive. The full list was thinned out, with hits kept by preference.
SMILES,ST2 IL33 inh
CCOC(=O)c1c(C)n(C(C)C)c2ccc(OC)cc12,i
CCOC(=O)Cc1csc(NC(=O)c2cccn(Cc3c(F)cccc3Cl)c2=O)n1,i
C=C[C@H]1CN2CC[C@H]1C[C@@H]2CNC(=S)NCc1ccco1,i
CCOC(=O)C1C2NC(=O)N(c3cc(C)cc(C)c3)C1(C)Oc1c(OC)cccc12 (configuration not stated),i
O=C(Nc1ccc2n(c1=O)C[C@H]1C[C@@H]2CN(C(=O)c2cccnc2)C1)C1CCCCC1,i
OC1CCNC2CCCCC12 (configuration not stated),i
COc1ccccc1N1CCN(Cc2ccc(Cl)cc2)CC1,i
CCN1CCN(c2ccc3nsnc3c2[N+](=O)[O-])CC1,i
COc1ccc(N2CCN(Cc3ccc(OC)c(C)c3)CC2)cc1,36%*
CCN1CCN(Cc2ccc(OC)c(C)c2)CC1,i
COc1ccc2c(c1)c(CCN)c(C)n2Cc1ccccc1,38%*
CCNC(=O)NC[C@H]1C[C@@H]2CCN1C[C@@H]2c1cc(-c2ccco2)nn1C,i
CN1CCN(Cc2ccsc2)CC1,i
S=C(NC[C@H]1C[C@@H]2CCN1C[C@@H]2CN1CCC(Cc2ccccc2)CC1)Nc1ccc(-n2cccn2)cc1,i
CSc1ccc(C2N(c3ccccn3)C(=O)C3CCCN32)cc1 (configuration not stated),i
CC(C)NC(C)C(O)c1ccc2c(c1)CCCC2 (configuration not stated),i
COc1ccc(CN2CCN(c3ccccc3Cl)CC2)cc1OC,i
COc1cc2c(cc1O)C1(C)CCC(O)C(C)(C)C1CC2=O (configuration not stated),37%*
Cn1nc(-c2cccs2)cc1[C@H]1CN2CC[C@H]1C[C@@H]2CNC(=O)N1CCOCC1,i
Fc1ccccc1N1CCN(Cc2ccc(Cl)cc2)CC1,i
C=C[C@H]1CN2CC[C@H]1C[C@@H]2CNC(=S)NCCOC,i
